This is part of a sample that, as a whole, favours compounds with a hit. Of some 83,000 tested, about 20% had one in any assay.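 How to read the values: 0–100, growth inhibition (40 = 60% inhibited); 0, no net growth; -100 to 0, cell death (-40 = 40% of starting cells died; -100 = all dead).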 A number with no mark means an inactive call. Calls of active or inactive are those of the source. Rule for the calls: active = growth percent below 10; inactive = the rest.
The compounds below were run on NCI-H322M lung (assay: NCI-60 one-dose screen, 48 h (100 = growth as untreated, 0 = no growth, -100 = all killed)). Settings: 10 µM unless noted.

SMILES | growth
O=C(O)COc1ccc([N+](=O)[O-])cc1Cl | 99.8%
C=C[C@]1(C)C=C2C(=O)[C@@]3(O)OC[C@@]4(CCCC(C)(C)C43O)C2(O)C(O)C1 (stereo not given in full) | 108%
COC(=O)C(C(=O)OC)C(Br)C(Br)C(Br)c1ccccc1 (stereo not given) | 113%
C=CCNCCC#N | 115%
O=C1C=C(OCC=C(C(F)(F)F)C(F)(F)F)c2ccccc2C1=O | 90.5%
N#CCc1ncc(-c2ccc(C(F)(F)F)cc2)c(NC2CCCCCC2)n1 | 68.1% [100 µM]
C[C@]12CC[C@H]3[C@@H](CC[C@H]4C[C@@H](O)CC[C@@]43C)[C@@H]1CC(=O)C2 | 106%
COC(=O)c1cc(=O)nc(N/N=C/c2ccccc2O)s1 | 67.2%
[N-]=[N+]=Nc1ncc(-c2ccc(C(F)(F)F)cc2)c(NC2CCCCCC2)n1 | 47.6% [100 µM]
NC(CSC(c1ccccc1)(c1ccccc1)c1ccccc1)C(=O)NCC(=O)O (stereo not given) | 47.9%
COc1cc(-c2nc(/C=C3/C(=O)Nc4ccccc43)c3ccccn23)cc(OC)c1OC | 113%
COc1cc2cn3c4ccc(O)cc4[nH]c(=O)c3c2cc1OC | 1.3% (active)
CCCCCCCCCCCCCCCCNC(=O)Nc1ccc(C)c(NC(=O)NCCCCCCCCCCCCCCCC)c1 | 108%
O=C(c1ccccc1)c1ccccc1-c1ccccc1 | 65.6%
CN1NC(c2ccccc2)NN(C)C1=O | 89.8%
COc1cc2c(c3c1c(=O)c1cccc(F)c1n3C)C=CC(C)(C)O2 | 79.5%
NCCCOc1cc2ccccc2cc1C(=O)Nc1ccc(Cl)cc1OC(=O)c1cc2ccccc2cc1OCCCN | -69.3% (active)
O=C(/C=C/c1ccc(Cl)cc1)c1ccc(Cl)cc1 | 91.3%
CC(=O)O.[In] | 97.6%
COC(=O)[C@H](Cc1cn(C)cn1)NC(=O)[C@H](CC(=O)OCc1ccccc1)NC(=O)Nc1cc(C(F)(F)F)cc(C(F)(F)F)c1 | -96.7% [100 µM] (active)

SMILES | growth
COc1cc([C@@H]2c3cc4c(cc3[C@H](O)[C@H]3COC[C@@H]23)OCO4)cc(OC)c1OC | 104%
COc1ccc(/C=C2\CCCC3=C2N=C2SC=NN2C3c2ccc(OC)c(OC)c2)cc1OC (stereo not given) | 38.3%
CC(=O)CC(=O)OC/C=C(/C)CCC=C(C)C | 118%
CC(=O)Nc1ccc(S(=O)(=O)Cl)cc1 | 111%
CC(CCN1CCN(CCC(C)CC(C)(C)C)C1CC(C)CC(C)(C)C)CC(C)(C)C (stereo not given) | 99.8%
C=C(C)C(C(=O)OCC)(C(=O)OCC)C(C)C | 111%
CSCc1ncc(-c2ccc(C(F)(F)F)cc2)c(NC2CCCCCC2)n1 | 97.9% [25 µM]
CCn1cnc(C[C@H](NC(=O)[C@@H](NC(=O)Nc2cc(C(F)(F)F)cc(C(F)(F)F)c2)C(C)C)C(=O)OC)c1 | -95.9% [100 µM] (active)
O=Nc1ccc(O)c2ccccc12 | 106%
COC(=O)c1c[n+]([O-])ccc1OC | 97.1%
CC#Cc1nc(Nc2cc(C)[nH]n2)c2ccccc2n1 | 9.12% [100 µM] (active)
CC(Br)c1nc2ccccc2cc1C(N)=O (stereo not given) | 99.9%
COC(=O)[C@H](Cc1cn(C)cn1)NC(=O)[C@@H](NC(=O)Nc1cc(C(F)(F)F)cc(C(F)(F)F)c1)C(C)(C)C | -35.3% [100 µM] (active)
CCCCCCC(C(=O)OCC)(C(=O)OCC)C1CCCCCC1 | 96.6%
CCCCCCCCCCCCCCCCCCOP(=O)(O)O | 103%
CCC(C)CC(N)O (stereo not given) | 116%
CN(C)CCOC(=O)C(C)(C)C | 107%
CNc1ccc(Nc2ccc(S(=O)(=O)O)cc2)c2c1C(=O)c1ccccc1C2=O | 112%
Cn1c2ccccc2c2ccccc21 | 94.9%
NCCCOc1cc(Cl)ccc1NC(=O)c1cc2ccccc2cc1OCCCN | -1.29% (active)

These compounds were tested on HOP-62 NSCLC in the same assay as above. Settings: 10 µM unless noted.

SMILES | growth
O=C(O)COc1ccc([N+](=O)[O-])cc1Cl | 90.5%
C=C[C@]1(C)C=C2C(=O)[C@@]3(O)OC[C@@]4(CCCC(C)(C)C43O)C2(O)C(O)C1 (stereo not given in full) | 107%
COC(=O)C(C(=O)OC)C(Br)C(Br)C(Br)c1ccccc1 (stereo not given) | 144%
C=CCNCCC#N | 105%
O=C1C=C(OCC=C(C(F)(F)F)C(F)(F)F)c2ccccc2C1=O | 66.6%
N#CCc1ncc(-c2ccc(C(F)(F)F)cc2)c(NC2CCCCCC2)n1 | 71.7% [100 µM]
C[C@]12CC[C@H]3[C@@H](CC[C@H]4C[C@@H](O)CC[C@@]43C)[C@@H]1CC(=O)C2 | 96.8%
COC(=O)c1cc(=O)nc(N/N=C/c2ccccc2O)s1 | 90.7%
[N-]=[N+]=Nc1ncc(-c2ccc(C(F)(F)F)cc2)c(NC2CCCCCC2)n1 | 69.9% [100 µM]
NC(CSC(c1ccccc1)(c1ccccc1)c1ccccc1)C(=O)NCC(=O)O (stereo not given) | 80%
COc1cc(-c2nc(/C=C3/C(=O)Nc4ccccc43)c3ccccn23)cc(OC)c1OC | 87.4%
COc1cc2cn3c4ccc(O)cc4[nH]c(=O)c3c2cc1OC | 4.45% (active)
CCCCCCCCCCCCCCCCNC(=O)Nc1ccc(C)c(NC(=O)NCCCCCCCCCCCCCCCC)c1 | 98%
O=C(c1ccccc1)c1ccccc1-c1ccccc1 | 32.5%
CN1NC(c2ccccc2)NN(C)C1=O | 93.6%
COc1cc2c(c3c1c(=O)c1cccc(F)c1n3C)C=CC(C)(C)O2 | 99.2%
NCCCOc1cc2ccccc2cc1C(=O)Nc1ccc(Cl)cc1OC(=O)c1cc2ccccc2cc1OCCCN | -92.3% (active)
O=C(/C=C/c1ccc(Cl)cc1)c1ccc(Cl)cc1 | 102%
CC(=O)O.[In] | 106%
COC(=O)[C@H](Cc1cn(C)cn1)NC(=O)[C@H](CC(=O)OCc1ccccc1)NC(=O)Nc1cc(C(F)(F)F)cc(C(F)(F)F)c1 | -100% [100 µM] (active)

SMILES | growth
COc1cc([C@@H]2c3cc4c(cc3[C@H](O)[C@H]3COC[C@@H]23)OCO4)cc(OC)c1OC | 65.4%
COc1ccc(/C=C2\CCCC3=C2N=C2SC=NN2C3c2ccc(OC)c(OC)c2)cc1OC (stereo not given) | 35.3%
CC(=O)CC(=O)OC/C=C(/C)CCC=C(C)C | 107%
CC(=O)Nc1ccc(S(=O)(=O)Cl)cc1 | 102%
CC(CCN1CCN(CCC(C)CC(C)(C)C)C1CC(C)CC(C)(C)C)CC(C)(C)C (stereo not given) | 93.5%
C=C(C)C(C(=O)OCC)(C(=O)OCC)C(C)C | 108%
CSCc1ncc(-c2ccc(C(F)(F)F)cc2)c(NC2CCCCCC2)n1 | 98.6% [25 µM]
CCn1cnc(C[C@H](NC(=O)[C@@H](NC(=O)Nc2cc(C(F)(F)F)cc(C(F)(F)F)c2)C(C)C)C(=O)OC)c1 | -97.9% [100 µM] (active)
O=Nc1ccc(O)c2ccccc12 | 38.4%
COC(=O)c1c[n+]([O-])ccc1OC | 97.1%
CC#Cc1nc(Nc2cc(C)[nH]n2)c2ccccc2n1 | -23.1% [100 µM] (active)
CC(Br)c1nc2ccccc2cc1C(N)=O (stereo not given) | 101%
COC(=O)[C@H](Cc1cn(C)cn1)NC(=O)[C@@H](NC(=O)Nc1cc(C(F)(F)F)cc(C(F)(F)F)c1)C(C)(C)C | -84.2% [100 µM] (active)
CCCCCCC(C(=O)OCC)(C(=O)OCC)C1CCCCCC1 | 91.9%
CCCCCCCCCCCCCCCCCCOP(=O)(O)O | 100%
CCC(C)CC(N)O (stereo not given) | 122%
CN(C)CCOC(=O)C(C)(C)C | 112%
CNc1ccc(Nc2ccc(S(=O)(=O)O)cc2)c2c1C(=O)c1ccccc1C2=O | 125%
Cn1c2ccccc2c2ccccc21 | 90.8%
NCCCOc1cc(Cl)ccc1NC(=O)c1cc2ccccc2cc1OCCCN | -94.3% (active)
